A selection: hits, their analogues and other compounds. The true share with any hit is near 2.1%.
CHT inh: inhibitors of human choline transporter CHT; High affinity choline transporter 1 (Homo sapiens), Q9GZV3; CHT-expressing cells, membrane potential dye, choline response; stronger effect = lower value; B-score at 10 µM; actives 0.86% (n = 310,000);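 active means B-score over 3 SD under the library average, and starting fluorescence ratio not unusually high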;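 further: choline stimulus applied at its EC90 after an EC20 pre-addition; B-score computed on integrated fluorescence ratio after choline addition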
CHT allo act: CHT positive allosteric modulators, primary screen, cell-based, membrane potential dye, choline EC20; High affinity choline transporter 1 (Homo sapiens), Q9GZV3; CHT-expressing cells; stronger effect = higher value; LV-AA mutant CHT in HEK293 cells; B-score at 10 µM; actives 0.49% (n = 310,000);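 active means initial fluorescence not abnormally high and integrated response B-score, plate-corrected, over 3 SD above library mean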
EP2 mod: EP2 receptor modulators, cAMP readout, primary screen, cell-based, HTRF cAMP, PGE2 stimulation. Prostaglandin E2 receptor EP2 subtype (Homo sapiens), P43116. EP2-expressing cells, cAMP HTRF FRET, PGE2 co-stimulation. induction, % at 25 µM. actives 0.83% (n = 260,000). AID 940, 2007;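 active means compounds whose cAMP rise, as percent of the full-agonist control response, exceeds 60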;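 further: rat C6 glioma line stably carrying human EP2 under a CMV promoter; the protocol text gives 20 µM as final concentration; 100% = response of wells given 1 µM PGE2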
Target sequence (P43116 whole entry, looked up): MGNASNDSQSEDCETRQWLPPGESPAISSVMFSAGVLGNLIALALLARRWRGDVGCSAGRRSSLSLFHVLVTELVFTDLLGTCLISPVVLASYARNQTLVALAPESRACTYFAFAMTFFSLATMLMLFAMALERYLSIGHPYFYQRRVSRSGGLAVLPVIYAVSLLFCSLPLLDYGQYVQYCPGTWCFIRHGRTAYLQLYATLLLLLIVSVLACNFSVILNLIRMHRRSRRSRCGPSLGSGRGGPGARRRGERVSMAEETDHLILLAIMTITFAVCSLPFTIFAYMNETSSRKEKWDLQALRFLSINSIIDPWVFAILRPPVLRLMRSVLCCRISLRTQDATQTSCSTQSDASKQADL
PGE2 EP2 inh: human EP2 receptor antagonists, primary screen, TR-FRET cAMP, C6 glioma cells | Prostaglandin E2 receptor EP2 subtype (Homo sapiens), P43116 | C6 glioma cells expressing human EP2; cells stimulated with saturating PGE2 | inhibition, % at 25 µM | actives 0.52% (n = 260,000) | AID 1422, 2008;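 active means percent inhibition above 40 after rounding to a whole number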;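 further: rat C6 glioma host cells with rolipram phosphodiesterase inhibitor present; the protocol text gives 20 µM as final concentration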
CHT inh conf: CHT inhibitors, confirmation, cell-based, membrane potential dye, duplicate. actives 70% (n = 2,400). shares compounds with CHT inh. CHT activity remaining % of control (stronger effect = lower value), % at 10 µM. CHT-expressing cells, choline membrane potential dye; LV-to-AA substituted CHT, HEK293 cells. AID 493221, 2011;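 active means choline transporter activity left, mean of duplicates at 10 µM, below buffer-only control mean minus 3 SD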;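 further: depolarization triggered by choline at its EC90 following an EC20 pre-addition; 0% = hemicholinium-3 full block and 100% = buffer-only control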
HEK293 MPD ctr: membrane potential effects in parental HEK293, counter-screen for CHT inhibitor project, cell-based, membrane potential dye; shares compounds with CHT inh; choline response; active = decrease or increase beyond buffer ±3SD; membrane potential ratio readout (active if shifted either direction beyond buffer ±3SD; no single direction) at 10 µM; actives 4% (n = 2,400);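 further: parental cells lack the transporter so any hit is non-specific; ratio is peak minus trough fluorescence over baseline after EC90 choline challenge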
* hit, by the source's call; i = inactive; / = no result shown.

SMILES	CHT inh	CHT allo act	EP2 mod	PGE2 EP2 inh	CHT inh conf	HEK293 MPD ctr
COc1ccccc1NC(=O)N(CCCN1CCOCC1)Cc1cc2ccc(C)c(C)c2[nH]c1=O	/	/	-21	8	/	/
CSc1ccc(CNCCCSc2ncccn2)cc1	-5.6*	i	/	/	i	i
Cc1nn(CC(=O)Nc2ccccc2Cl)c(=O)c2cc3sccc3n12	/	/	-33	/	/	/
Cc1noc(/C=C/c2cccs2)c1S(=O)(=O)N1CCC(C(=O)NCCCN2CCCC(C)C2)CC1 (configuration not stated)	i	i	-19	5	i	i
Cc1cc(C)c[n+](CC(=O)c2c(C)cc(C)c([N+](=O)[O-])c2C)c1	-7.9*	i	/	/	45%*	i
CCCCCc1c2c(cc(O)c1C(=O)O)OC(=O)c1c(cc(OC)cc1C(=O)CCCC)O2	-5.3*	i	49	7	35%*	i
CCOc1ccc(/C=C2\SC(=S)N(NS(=O)(=O)c3ccccc3)C2=O)cc1OC	-5.8*	i	23	9	56%*	i
CN1CCN(c2ncccc2S(=O)(=O)N2CCCCC2)CC1	i	i	10	3	/	/
Cc1ccc2c(c1)c1c3n2CCN(CC(O)CN2CCCC2)C3CCC1 (configuration not stated)	/	/	-30	6	/	/
COc1cc(OC)cc(C(=O)N2CCC(C(=O)Nc3cccc(Cl)c3C)CC2)c1	/	/	-15	7	/	/
CCCCCn1c(=O)[nH]c2cc(C(=O)NCCN3CCC(C)CC3)ccc2c1=O	-6.1*	i	/	/	i	i
C=CCNc1nc2ccccc2nc1NS(=O)(=O)c1ccc(Br)cc1	-5.1*	i	/	/	69%*	i
CCOC(=O)C1=C(COC(=O)C(CC)Oc2ccccc2)NC(=O)NC1C (configuration not stated)	i	i	/	/	/	/
O=CC1=C(c2ccccc2)Oc2ccccc2O1	i	i	/	/	i	i
Cn1c(CCNC(=O)c2cccs2)n[nH]c1=S	-6.8*	i	-3	6	i	i
N/C(=N\O)c1ccc(N2CCN(c3ncccc3C(F)(F)F)CC2)nc1	-5.7*	i	11	23	45%*	i
CCOC(=O)CSc1[nH]c2cc(OC)ccc2c1[N+](=O)[O-]	i	i	-8	10	/	/
CC(C)C(=O)N1CCN(c2ccc(NC(=O)c3cc(Cl)ccc3Cl)cc2)CC1	/	/	0	11	/	/
COC(=O)c1cc(C(C)=O)c(C)[nH]c1=O	i	i	-4	7	/	/
Cc1ccc(C(=O)NC2CCCCC2)cc1S(=O)(=O)N1CCCC1	-6*	i	/	/	61%*	i
c1ccc(-c2ccccc2OCCCN2CCCCC2)cc1	i	i	15	18	/	/
Cn1ccnc1C1(O)CCN(CC(=O)Nc2ccc(F)cc2)CC1	/	/	-7	/	/	/
Cc1cc(C)nc(NC(=O)c2cc(-c3ccc4c(c3)OCO4)nc3ccccc23)c1	i	i	/	/	/	/
CCOC(=O)c1c(C)n(C)c2ccc(O)c(CN3CCC(C)CC3)c12	-14*	i	-14	13	20%*	4.2*
COc1ccc(Cl)c2sc(N(CCN(C)C)C(=O)c3ccc4c(c3)OCCO4)nc12	-9.8*	i	/	/	36%*	i
SMILES	CHT inh	CHT allo act	EP2 mod	PGE2 EP2 inh	CHT inh conf	HEK293 MPD ctr
COC(=O)C1=C(C)NC2=C(C(=O)CC(c3ccc(OC)c(OC)c3)C2)C1c1ccc(O)cc1 (configuration not stated)	/	/	18	10	/	/
CC(C)c1cc(C(=O)N2CCCC(CCC(=O)N3CCN(c4ccccn4)CC3)C2)no1 (configuration not stated)	-6*	i	-32	9	47%*	i
CCCn1c2ccccc2c2cnn(CC(=O)NCCN(CC)CC)c(=O)c21	-9.1*	i	/	/	-3.9%*	i
CC(C)OP(=O)(OC(C)C)/C(C=O)=N\Nc1ccc([N+](=O)[O-])cc1	-8.4*	i	-52	6	i	i
COC(=O)Cc1[nH]nc2c1C1(C(=O)Nc3ccccc31)C(C#N)=C(N)O2 (configuration not stated)	/	/	8	14	/	/
O=C(NCCc1nc(-c2ccc(Cl)cc2)n[nH]1)c1cccnc1	/	/	-21	4	/	/
Cc1cccc(C)c1NC(=S)Nc1ccc(F)cc1	i	i	-20	13	/	/
Nc1ncnc2c1ncn2C1OC(C(=O)NC2CC2)C(O)C1O (configuration not stated)	-5.1*	i	/	/	44%*	i
Cc1nnc(SCc2cnc(-c3ccc(C(C)C)cc3)s2)n1C	-12*	i	-11	9	49%*	i
C=CCOc1ccccc1CN1CCc2c(nc(N3CC(C)OC(C)C3)[nH]c2=O)C1 (configuration not stated)	/	/	11	/	/	/
Cc1cccc(COCC(Cc2ccccc2)N2CCN(C(=O)c3cccc(Cl)c3)CCC2=O)c1 (configuration not stated)	i	i	37	6	/	/
CC1CCC(NC(=O)CCn2ccc3cc(S(=O)(=O)N4CCCC4)ccc32)CC1 (configuration not stated)	-6.3*	i	/	/	39%*	i
Cc1ccc(S(=O)(=O)N(Cc2cccnc2)Cc2cc3ccc(C)c(C)c3[nH]c2=O)cc1Cl	/	/	-18	10	/	/
CCc1nnc(NC(=O)c2nc(S(=O)(=O)Cc3ccc(C)cc3)ncc2Cl)s1	-8.3*	i	/	/	32%*	i
CCOc1ccc([C@@H]2CC=C(C(=O)O)[C@H](c3cccc(Cl)c3)N2S(=O)(=O)c2ccc(C)cc2)cc1	-6.1*	i	/	/	62%*	i
O=C(Nc1ccccc1C(=O)NCCCN1CCOCC1)c1ccc(F)cc1	-7.9*	i	/	/	38%*	i
CC(C)n1c(O)c(N=NC(=O)CNC(=O)Cc2ccc(Cl)cc2)c2ccccc21	-8*	i	/	/	36%*	i
O=c1[nH]c2ccccc2cc1-c1noc(-c2ccncc2)n1	/	/	-17	6	/	/
O=C(O)C(=Cc1ccc(-c2cccc(C(F)(F)F)c2)o1)C(=O)O	/	/	8	7	/	/
Cc1cccnc1C1(O)CCN(C(=O)c2csc3c2CCCC3)CC1	/	/	-59	/	/	/
COc1ccc(CC(=O)N2CCc3cc(OC)c(OC)cc3C2C)c(OC)c1 (configuration not stated)	-12*	i	/	/	i	i
